Compound activity from PubChem BioAssay.
An excerpt weighted towards active compounds, which were near 2.3% of everything screened.
CHO-K1 Ca antag: M1 antagonist counterscreen hit in parental CHO-K1 cells; inhibition, % at 3 µM; 360,000 tested, 0.6% active; ATP-induced calcium, Fluo-8 fluorescence;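 active = inhibition above a per-plate cutoff, the plate's mean sample inhibition plus 3 SD, cut at about 24% in these data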
CHRM1 PAM: human M1 muscarinic receptor positive allosteric modulators, primary screen, CHO-K1 cells, Fluo-8 calcium fluorescence, 1536-well; CHO-K1 hM1, ACh EC20; 0% = ACh EC20, 100% = maximal ACh; activation, % at 3 µM; 360,000 tested, 0.088% active; in the data active = activation above about 19%, passing the limit was not always enough
Target sequence (P11229 whole entry, looked up): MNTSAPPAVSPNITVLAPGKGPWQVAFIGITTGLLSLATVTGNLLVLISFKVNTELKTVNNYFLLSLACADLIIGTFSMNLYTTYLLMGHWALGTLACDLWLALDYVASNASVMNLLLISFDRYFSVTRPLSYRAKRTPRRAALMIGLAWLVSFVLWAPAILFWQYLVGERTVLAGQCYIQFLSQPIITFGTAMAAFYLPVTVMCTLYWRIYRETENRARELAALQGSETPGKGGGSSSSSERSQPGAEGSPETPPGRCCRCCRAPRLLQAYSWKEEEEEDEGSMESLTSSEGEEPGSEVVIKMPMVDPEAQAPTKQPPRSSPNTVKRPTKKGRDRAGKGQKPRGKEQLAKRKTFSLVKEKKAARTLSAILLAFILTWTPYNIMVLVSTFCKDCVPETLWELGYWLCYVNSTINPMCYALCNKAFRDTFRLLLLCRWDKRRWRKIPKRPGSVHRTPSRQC
M1 PAM parental: nonselective calcium activators in parental CHO-K1 cells, primary screen, counter-screen for M1 PAM project, cell-based, Fluo-8 calcium fluorescence, full deck, 1536-well | ATP EC20; 0% at ATP EC20, 100% at ATP max | activation, % at 3 µM | 360,000 tested, 0.02% active | AID 602247, 2012;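 active = activation above the run cutoff, the mean activation of all test compounds plus 3 SD, cut at about 40% in these data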;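 also: peak over basal fluorescence ratio in a 140 s read after ATP addition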
CHRM1 agonist: human M1 muscarinic receptor agonists, primary screen, Fluo-8 calcium fluorescence, CHO-K1 cells, HTS; Muscarinic acetylcholine receptor M1 (Homo sapiens), P11229; CHO-K1 hM1, agonist mode; 0% DMSO, 100% acetylcholine EC100; 360,000 tested, 0.33% active; activation, % at 3 µM;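 active = activation above the run's mean compound activation plus 3 SD, cut at about 16% in these data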;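 also: peak over basal fluorescence ratio within a 140 s kinetic read after compound addition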
M1 antag: human M1 muscarinic receptor antagonists, primary screen, CHO-K1 cells, Fluo-8 calcium fluorescence, 1536-well. Muscarinic acetylcholine receptor M1 (Homo sapiens), P11229. CHO-K1 hM1, ACh EC80 antagonist. inhibition, % at 3 µM. 360,000 tested, 1.3% active. AID 588852, 2011;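 active = percent inhibition above its own plate's cutoff, namely the mean of that plate's compound wells plus 3 SD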;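 also: peak over basal fluorescence ratio during 140 s after agonist addition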
CHO-K1 Ca ag: counter-screen for M1 agonists: effect in parental CHO-K1 cells; AID 602248, 2012; 360,000 tested, 0.48% active; activation, % at 3 µM; Fluo-8 calcium fluorescence; scaled to maximal ATP response, vehicle zero; in the data active = activation above about 15%;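 also: untransfected CHO-K1 host cells lacking M1 receptor as counterscreen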
A number is an active result; - = inactive; . = no result shown.

SMILES	CHO-K1 Ca antag	CHRM1 PAM	M1 PAM parental	CHRM1 agonist	M1 antag	CHO-K1 Ca ag
Fc1ccc(-c2cnc3n2CCCCC3)cc1	-	-	-	-	39	-
CCCCC(=O)OCC(=O)c1cc(C)n(-c2c(C)n(C)n(-c3ccccc3)c2=O)c1C	-	-	-	-	-	-
O=C(NNC(=O)c1ccccc1O)c1ccc(Cl)c(S(=O)(=O)N2CCc3ccccc32)c1	40	-	-	-	38	-
c1ccc(C2[C@H]3CN(Cc4cccnc4)[C@H](c4ccccc4)C34CC2(c2cccnc2)C4)cc1 (some centres undefined)	-	-	-	-	40	-
N#CCCCc1cn(-c2nc3ccccc3s2)nn1	-	.	-	.	.	-
COC(=O)CNC(=O)c1ccccc1C	26	-	-	-	-	-
Cc1cccnc1NC(=O)CNC(=O)COc1ccccc1	-	-	-	-	-	-
CCn1cc(S(=O)(=O)CC(=O)Nc2cccc(C)c2)c2ccccc21	-	-	-	-	-	-
COc1ccc(S(=O)(=O)N2CCc3ccccc32)cc1C(=O)Nc1ccc(NC(C)=O)cc1	-	-	-	-	-	-
C=CCn1c(N2CCN(c3ccc(OC)cc3)CC2)nc2c1c(=O)[nH]c(=O)n2C	-	-	-	-	-	-
Cc1cc(C)nc(/N=C(\N)Nc2ccc(SC(F)F)cc2)n1	-	-	-	19	-	30
Clc1cccc(Cl)c1CSc1nnc(-c2ccncc2)s1	-	-	-	60	43	-
COCOc1ccc(/C=C/C(=O)c2c(OCOC)cc(OCOC)c(CC=C(C)C)c2O)cc1OCOC	29	-	-	-	-	-
N#Cc1c(NC(=O)c2ccc(-c3ccccc3[N+](=O)[O-])o2)sc2c1CCCC2	27.6	-	-	-	-	-
Cc1ccc(OC(C)C(=O)OCC(=O)Nc2sccc2C(N)=O)cc1 (centres undefined)	-	-	-	-	-	15
CCOC(=O)C1CCCN(C/C=C/c2ccccc2)C1 (centres undefined)	-	-	-	-	56.3	-
CCN(C[C@H]1N[C@@](Cc2ccccc2)(C(=O)OC)[C@H]2C(=O)N(C)C(=O)[C@@H]12)S(=O)(=O)c1ccc(C(F)(F)F)cc1	-	-	-	-	41.4	-
COc1ccc(N2CCN(CC(=O)c3c[nH]c4ccccc34)CC2)cc1	24.1	-	-	-	-	-
CCS(=O)(=O)N1CCN(c2ncnc3sc(C)c(C)c23)CC1	-	-	-	-	-	-
O=S1(=O)CC(N2CCN(Cc3ccccc3F)CC2)CN1Cc1cn(Cc2cccc(Cl)c2)nn1 (centres undefined)	-	.	-	.	.	-
CC1=CC(C)C2(CO)COC(c3ccc(O)cc3)C1C2C (centres undefined)	-	-	-	-	-	-
CC/C(=N\NC(=S)Nc1cc(C)ccc1C)c1ccc(OC(F)F)cc1	-	-	-	-	-	-
Cc1ccn(CC(=O)N2CCCC(N3CCN(c4ccccc4F)CC3)C2)n1 (centres undefined)	-	-	-	-	-	-
CCCC(=O)Nc1ccc(C(=O)N2CCCC2)cc1	24	-	-	-	-	-
CC1(O)c2ccccc2C(=O)N1Cc1ccccc1 (centres undefined)	27.1	-	-	-	-	-
SMILES	CHO-K1 Ca antag	CHRM1 PAM	M1 PAM parental	CHRM1 agonist	M1 antag	CHO-K1 Ca ag
OC[C@@H]1CN(Cc2ccccc2)C[C@H](n2cnc3c(NCc4ccncc4)ncnc32)O1	-	-	-	-	-	-
C/C(=C/CCC(C)(O)C1CC[C@@]2(C)[C@@H]3CC=C4[C@@H](CC[C@H](O[C@H]5O[C@@H](CO)[C@H](O)[C@@H](O)[C@@H]5O)C4(C)C)[C@]3(C)C(=O)C[C@]12C)CO[C@@H]1O[C@H](CO)[C@@H](O)[C@H](O)[C@H]1O (some centres undefined)	-	-	-	-	-	-
CCCOc1ccc(C(=O)NNC(=S)NC(=O)c2ccccc2)cc1	42	-	-	115	69	105
COc1cc(/C=C2\SC(=Nc3ccccc3)NC2=O)cc(Cl)c1O	32.3	-	-	78.7	50.4	37.9
Cc1ccc(NC(=O)C2CCCN2C(=O)OCc2ccccc2)c(O)c1 (centres undefined)	-	-	-	-	-	-
Cc1cccc(C)c1NC(=O)c1cnccn1	-	-	-	-	-	-
CN(C)Cc1ccccc1Cc1ccccc1	-	-	-	-	-	-
Cc1cccc(CSCCNC(=O)c2ccc(N(C)S(=O)(=O)c3ccccc3)cc2)c1	-	-	-	-	-	-
O=S(=O)(/C=C/C=C/S(=O)(=O)c1ccccc1)c1ccccc1	-	-	-	-	-	-
CCOc1ccc(N=C2NC(=O)SC2CC(=O)OC)cc1 (centres undefined)	-	-	-	-	-	-
O=C(C=Cc1ccccc1)c1cccs1	-	-	-	-	-	-
CN(C/C=C/c1ccccc1[N+](=O)[O-])Cc1ccccc1	-	-	-	-	55.3	-
COc1ccc(-c2cc(C(F)(F)F)nc(SCCC(=O)Nc3cc(C)on3)n2)cc1	-	-	-	-	-	-
O=C(NCc1ccccc1CN1CCCC1)C1CCN(C(=O)c2ccc(Cl)cc2)CC1	-	-	-	-	-	-
Cc1c(C(=O)OC(C)C(C)C[N+](C)(C)C)oc2ccccc12 (centres undefined)	-	-	-	-	99	-
NC(=O)c1nsc(C(=O)N(c2ccccc2F)C(C(=O)NCc2ccccc2)c2ccc(O)cc2)c1N (centres undefined)	-	-	-	-	39	-
COc1ccccc1NC(=O)C(=O)NCc1ccncc1	25.3	-	-	-	-	-
C/C(=N\NC(=O)OC(C)(C)C)c1ccc(-n2ccnc2)cc1	-	-	-	-	-	-
CC(C)c1cccc(C(C)C)c1NC(=O)CCN1C(=O)NC2(CCCC2)C1=O	-	-	-	-	-	-
Cc1ccc(NC(=O)/C(C#N)=N/Nc2ccc(C(=O)O)cc2)c(C)c1	-	24	-	-	-	-
CC(=O)Nc1ccc(C(=O)COC(=O)C2CCCCC2)c(F)c1	-	-	-	-	-	-
COc1ccccc1N(CCC#N)C(=O)COC(=O)CCC(=O)c1ccc(F)cc1	-	-	-	-	-	-
CCC1CCCCN1C(=O)CCCOc1ccccc1 (centres undefined)	-	-	-	-	-	-
Cc1ccc(S(=O)(=O)N2CCNC(=O)CC2)cc1	-	-	-	-	-	23
CSCCC(NC(=O)c1ccccc1Br)C(=O)N1CCCC(C(F)(F)F)C1 (centres undefined)	-	-	-	-	-	-
